LMP1 NFkB inh = Epstein-Barr LMP1 NF-kappaB reporter inhibition. LMP1-induced NF-kappaB luciferase reporter cells, luminescence. AID 504558. inhibition, % at 12.5 µM. 0.69% of 350,000 active; in the data active = inhibition above about 41%
HIF-2a inh = HIF-2a inhibition; 786-0 RCC cells HIF-2a reporter, luciferase luminescence, overnight; inhibition, % at 18.8 µM; 0.72% of 360,000 active; AID 624352;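 active = inhibition of the luminescence signal of 40% or more relative to plate controls, in a single-dose primary screen at 18.75 µM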
TROY signal inh = TROY signaling inhibition. Q293 LMP1-TROYcd NF-kB luciferase reporter, 4 h. inhibition, % at 10 µM. 0.98% of 360,000 active. AID 1347056;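 active = compounds whose plate-normalised and pattern-corrected inhibition of the luciferase reporter signal at the single screening dose is 50% or more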
TWEAK-Fn14 inh = TWEAK-Fn14 signaling inhibition; 2% of 360,000 active; inhibition, % at 10 µM; TWEAK-stimulated Fn14 reporter cells, luciferase luminescence, 8 h; in the data active = inhibition above about 50%
MITF TRPM1 inh = inhibitors of MITF-driven TRPM1 promoter in melanoma cells; inhibition, % at 12.5 µM; SK-MEL-5 TRPM1 promoter luciferase, 24 h; 0.83% of 330,000 active; AID 488899;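 active = mean inhibition across replicates of 60% or more, whatever share of single replicates reaches that level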
Peg3 prom inh = Peg3 promoter activity inhibition. inhibition, % at 20 µM. HeLa PEG-Prom luciferase reporter, luminescence, overnight. 1.7% of 360,000 active;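 active = inhibition of at least 50% at 20 µM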
Numbers stand for hits; n = inactive; x = no result shown; ! = not confirmed by another sample. Shown are actives, neighbours in structure and some others; about 4% of the full set was active somewhere.

SMILES	LMP1 NFkB inh	HIF-2a inh	TROY signal inh	TWEAK-Fn14 inh	MITF TRPM1 inh	Peg3 prom inh
COc1cccc(/C=C/c2ccc3cccc(O)c3n2)c1	n	n	50	84	n	n
CCn1c(C)cc(O)c(C(=O)Nc2cccc(Cl)c2)c1=O	n	n	n	n	n	n
CCn1c(CCl)nc2cc(S(=O)(=O)N3CCOCC3)ccc21	x	n	n	n	x	71
O=C(CSc1nc2c(cnn2-c2ccc(F)cc2)c(=O)[nH]1)N1N=C(c2cccs2)CC1c1ccc(F)cc1 (stereo not given)	x	n	50	57	x	n
CCOC(=O)C[N+](C)(C)CCOC1CC2CCC1(C)C2(C)C (stereo not given)	n	n	n	n	n	n
CC1=CC(=O)C(C(C)C)=C/C1=C(\c1cc(C(C)C)c(OP(=O)(O)O)cc1C)c1ccccc1C(=O)O	n	n	n	n	n	67
O=C(Nc1nc2c(s1)CCCC2)c1ccc(S(=O)(=O)N2CCCc3ccccc32)cc1	n	n	n	69.3	n	n
CC1=CC(=C2C(=O)c3ccccc3C2=O)C=C(C)N1C	n	n	n	n	n	n
Cc1ccc(S(=O)(=O)N(C)C[C@@H]2OCc3cn(nn3)CCCC(=O)N([C@H](C)CO)C[C@H]2C)cc1	x	n	n	n	x	n
C(=NN=C(NN=Cc1cccs1)NN=Cc1cccs1)c1cccs1	n	n	n	n	n	77.7
COC(=O)C1CCN(S(=O)(=O)CCNC(=O)c2ccc(F)cc2)CC1	n	n	n	n	n	n
C[C@@H]1CN([C@@H](C)CO)C(=O)CCCn2nncc2CO[C@@H]1CN(C)S(=O)(=O)c1cccc(C#N)c1	n	n	n	n	x	n
O=C(c1cc(=O)[nH]c2ccccc12)N(Cc1nnc(-c2ccccc2Cl)o1)C1CC1	n	n	n	n	n	n
Cc1ccc(/C=C2\SC(=S)N(CCCC(=O)Nc3ccccc3C(=O)O)C2=O)cc1	n	87	83	84	n	n
CCN(C[C@H]1N[C@@](CC)(C(=O)OC)[C@H]2C(=O)N(C)C(=O)[C@@H]12)S(=O)(=O)c1ccc(C(C)(C)C)cc1	n	n	n	54	n	n
COc1cc(/C=N/NC(=O)c2cc(C3CC3)[nH]n2)ccc1O	n	n	n	n	n	n
CCCCN(C(=O)CSc1ncn[nH]1)c1c(N)n(Cc2ccccc2)c(=O)[nH]c1=O	n	n	n	n	x	n
CCN1CCN(c2ccc(S(=O)(=O)N3CCCCC3)cc2NC(=O)c2ccc([N+](=O)[O-])s2)CC1	n	n	n	n	85	64
N#Cc1c(-c2ccccc2)cc(-c2ccc(O)cc2)nc1N	n	n	n	n	n	n
O=c1c(C(c2ccccc2)c2c(O)nc3n(c2=O)CCS3)c(O)nc2n1CCS2	n	n	n	n	n	n
CCCCNC(=O)C1(C)CCCCN1C(=O)c1ccc2c(c1)CCO2 (stereo not given)	x	n	n	n	x	n
CCN1/C(=C/c2cccc[n+]2C)Sc2ccc(OC)cc21	n	n	n	n	n	n
O=C(Nc1nnc([C@H]2C[C@H](O)[C@@H](CO)O2)s1)C(c1ccccc1)c1ccccc1	x	n	n	n	x	n
Nc1nc(N)c2cc(Sc3ccc4ccccc4c3)ccc2n1	x	n	84	52	x	107
C[C@@H](c1ccccc1)N1C[C@H]2CCCN2c2cc(Br)ccc2S1(=O)=O	n	n	n	n	n	n
SMILES	LMP1 NFkB inh	HIF-2a inh	TROY signal inh	TWEAK-Fn14 inh	MITF TRPM1 inh	Peg3 prom inh
Cc1ccc(C(=O)N2N=C(c3ccc(NS(C)(=O)=O)cc3)CC2c2cccs2)cc1 (stereo not given)	n	n	n	n	n	n
O=C1c2cc([N+](=O)[O-])cc3cc([N+](=O)[O-])cc(c23)C(=O)N1c1ccccn1	n	n	n	64	82	n
O=C(Nc1csc([N+](=O)[O-])c1)Nc1c(Cl)cccc1Cl	n	n	n	n	n	n
CC(=O)c1cccc2c1OC(C)C(=O)N2Cc1ccc(Cl)cc1 (stereo not given)	x	n	n	n	x	n
Cc1cc(C)c2c(=N)c3ccccc3n(CCCCCCCCn3c4ccccc4c(=N)c4c(C)cc(C)nc43)c2n1	n	n	n	n	n	104.6
CC(C)(C)S(=O)N1Cc2cc(C(=O)NCc3ccc4c(c3)OCO4)nc(-c3cccc(-c4ccncc4)c3)c2[C@H]1CCO (stereo not given in full)	x	n	n	n	x	n
Cc1c(NC(=O)c2cc3c(s2)-c2ccccc2OC3)cccc1[N+](=O)[O-]	n	n	n	62.0	n	n
CCCCCCCNC(=O)C1(CC2CC(c3ccc(Cl)cc3)=NO2)CCNCC1 (stereo not given)	n	n	n	n	88	111
CCNc1ccc(Br)cc(C(=O)/C=C/c2c(Cl)cccc2Cl)c1=O	61	68	n	n	83	104
CCn1c(SCC#N)nc2ccccc2c1=O	n	n	n	n	n	n
CCCCCCC[N+](CC)(CC)CCCCc1ccc(Cl)cc1	n	n	n	n	76	n
O=C(Oc1ccc(N(C(=O)c2ccncc2)S(=O)(=O)c2cccs2)cc1)c1ccncc1	n	n	n	n	n	n
CN(C)c1ccc(Cc2ccc(N(C)C)cc2)cc1	n	n	n	n	x	n
C[C@@H]1CCCCO[C@H](CN(C)S(=O)(=O)c2cn(C)cn2)[C@@H](C)CN([C@H](C)CO)C(=O)c2cc(NC(=O)c3ccncc3)ccc2O1	n	n	n	n	x	n
COc1ccc(NC(=O)CSc2nc3ccccc3c(=O)n2CCCN2CCC(C)CC2)c(OC)c1	n	n	n	n	n	69.2
C/C(=N\NC(=O)c1ccc(Cl)cc1)c1ccccn1	n	n	n	n	n	n
O=C1/C(=C/c2ccc(O)c([N+](=O)[O-])c2)SC(=S)N1Cc1ccccc1	n	n	n	60	n	n
CCOC(=O)c1ccc(-n2c(CN3CCC(C(N)=O)CC3)nc3ccc([N+](=O)[O-])cc3c2=O)cc1	n	n	54.7	n	n	n
Cc1ccc(S(=O)(=O)N2CCCC2C(=O)NCc2ccncc2)cc1 (stereo not given)	n	n	n	n	n	n
O=C(O)C(O)c1ccccc1 (stereo not given)	83!	n	n	n	n	n
COc1ccc(CNn2c(-c3cccs3)nc3ccccc3c2=O)cc1OC	n	n	n	n	n	53
COc1ccccc1NC(=O)N(Cc1cccs1)Cc1cc2cc3c(cc2[nH]c1=O)OCO3	n	n	n	67	n	53
O=C(COC(=O)c1cccc(OC(F)F)c1)Nc1cc(S(=O)(=O)N2CCCC2)ccc1Cl	n	n	n	n	x	n
CSCCC(C(=O)NC(C)(C)C)n1c(-c2ccc3c(c2)OCO3)nc2ccccc21 (stereo not given)	x	n	x	x	x	x
CNC(=S)Nc1ccc(Br)cc1	n	n	61	n	n	n
SMILES	LMP1 NFkB inh	HIF-2a inh	TROY signal inh	TWEAK-Fn14 inh	MITF TRPM1 inh	Peg3 prom inh
CC1=C(CC(=O)c2ccccc2)C(=O)c2ccccc2C1=O	n	n	68.0	53.8	66.4	n
O=C(COC(=O)c1cc(Cl)cc(Cl)c1)NCc1ccco1	n	n	n	n	n	n
O=C(Nc1ncccc1O)c1cc2ccccc2o1	42	n	n	n	n	n
COc1ccc(N=C(NN)c2ccc3ccccc3n2)cc1	n	56	91	101	n	n
O=C(CCS(=O)(=O)Cc1ccccc1F)NCCc1ccc(Cl)cc1	n	n	n	n	n	n
O=c1cc(O)c(-c2ccc(Cl)cc2)c(Cl)[nH]1	n	n	n	n	n	n

High-throughput results: PubChem BioAssay, several laboratories
